Test results: PubChem BioAssay (NCI)
The panel holds about 79,000 compounds, 15% with a hit somewhere; the sample as a whole holds those more often. The source made the active and inactive calls. No stated cut-off is given here; in the data, active means growth inhibition above about 70%; inactive means the rest.

Columns and labels:
[1] = NCI Yeast Anticancer Drug Screen. Data for the rad52 strain (AID 147);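 further: 0% = growth of vehicle-treated control cultures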; settings: S. cerevisiae rad52 mutant growth inhibition, hits give high values
In short: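 Compounds are applied to a genetically defined yeast strain lacking normal DNA damage repair, and inhibition of growth is expressed relative to cultures given vehicle only.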

[2] = NCI Yeast Anticancer Drug Screen. Data for the wt1 strain (AID 149);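 further: 0% = growth of vehicle-treated wt1 cultures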; settings: S. cerevisiae wt1 strain (SPY 50644) growth inhibition, hits give high values
In short: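 Readout: yeast growth inhibition, normalised to vehicle controls, in the wt1 strain exposed to test compounds.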

[3] = NCI Yeast Anticancer Drug Screen. Data for the rad50EPP+ strain (AID 151);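 further: 0% = growth of vehicle-treated control cultures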; settings: S. cerevisiae rad50 mutant strain, hits give high values
In short: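 Compounds were applied to the rad50EPP+ yeast strain, which bears a defined DNA repair alteration, and growth inhibition was determined relative to vehicle-treated cultures.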

[4] = NCI Yeast Anticancer Drug Screen. Data for the rad50 strain (AID 155);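 further: 0% = growth of vehicle-only cultures of the same strain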; settings: S. cerevisiae rad50 strain growth inhibition, hits give high values
In short: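 Compounds were tested on a yeast strain with an engineered DNA damage repair alteration; the reported value is growth inhibition normalised to vehicle treatment.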

[5] = NCI Yeast Anticancer Drug Screen. Data for the mec2-1 strain (AID 157); settings: S. cerevisiae mec2-1 strain, hits give high values
In short: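 Strain: mec2-1 (DNA repair/cell cycle alteration). Compound exposure, then growth measured; inhibition expressed relative to vehicle.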

[6] = NCI Yeast Anticancer Drug Screen. Data for the rad14 strain (AID 159);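 further: 0% = growth of vehicle-treated control cultures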; settings: S. cerevisiae rad14 strain growth inhibition, hits give high values
In short: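 Compound-treated yeast with a defined DNA-repair lesion; growth inhibition normalised to vehicle-treated cultures.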

[7] = NCI Yeast Anticancer Drug Screen. Data for the sgs1 mgt1 strain (AID 161);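 further: 0% = growth of cultures given vehicle only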; settings: S. cerevisiae sgs1 mgt1 strain, hits give high values
In short: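 Read-out: growth inhibition vs vehicle controls. Cells: mutant yeast strain deficient in DNA damage repair.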

[8] = NCI Yeast Anticancer Drug Screen. Data for the CLN2oe strain (AID 163);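 further: 0% = growth of vehicle-only control cultures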; settings: S. cerevisiae CLN2oe strain, hits give high values
In short: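 Growth of a genetically modified yeast strain is measured after compound exposure and compared with cultures given vehicle alone.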

[9] = NCI Yeast Anticancer Drug Screen. Data for the cln2 rad14 strain (AID 165);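 further: 0% = growth equal to vehicle treated cultures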; settings: S. cerevisiae cln2 rad14 strain, hits give high values
In short: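 Compounds are applied to the cln2 rad14 yeast strain, and growth is then compared with that of vehicle-treated cultures to give inhibition.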

[10] = NCI Yeast Anticancer Drug Screen. Data for the bub3 strain (AID 167); settings: S. cerevisiae bub3 mutant strain, hits give high values
In short: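 Growth of a checkpoint-deficient yeast mutant is measured after compound exposure. Values represent inhibition relative to vehicle.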

[11] = NCI Yeast Anticancer Drug Screen. Data for the mlh1 strain (AID 171);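 further: 0% = growth of vehicle-treated control cultures of the same strain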; settings: S. cerevisiae mlh1 strain growth inhibition, hits give high values
In short: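 Growth of the mutant yeast strain after compound exposure, expressed as inhibition relative to vehicle-only controls.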

[12] = NCI Yeast Anticancer Drug Screen. Data for the sgs1 strain (AID 173);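 further: 0% = growth of vehicle-only control cultures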; settings: S. cerevisiae sgs1 mutant, hits give high values
In short: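 Growth of a yeast strain bearing a defined genetic alteration is measured after compound treatment. Inhibition is expressed relative to vehicle-only controls.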

[13] = NCI Yeast Anticancer Drug Screen. Data for the mlh1 rad18 strain (AID 175); settings: S. cerevisiae mlh1 rad18 strain growth inhibition, hits give high values
In short: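 Read-out is yeast growth inhibition, calculated against vehicle-only controls. The compound was applied to a strain engineered with DNA damage repair alterations.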

[14] = NCI Yeast Anticancer Drug Screen. Data for the rad18 strain (AID 177); settings: S. cerevisiae rad18 mutant growth inhibition, hits give high values
In short: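 Growth of the mutant yeast strain after compound exposure, normalised to vehicle-only cultures.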

[15] = NCI Yeast Anticancer Drug Screen. Data for the mgt1 strain (AID 153); settings: S. cerevisiae mgt1 mutant growth inhibition, hits give high values
In short: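 Strain: mgt1 yeast, one of a set carrying defined DNA damage repair or cell cycle control alterations. Compound-treated growth compared with vehicle.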

[16] = NCI Yeast Anticancer Drug Screen. Data for the wt2 strain (AID 169);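 further: 0% = growth of vehicle-treated yeast cultures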; settings: S. cerevisiae wt2 strain growth inhibition, hits give high values
In short: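 This strain belongs to a panel of yeast strains with defined genetic alterations in DNA damage repair or cell cycle control. Compounds are applied, and growth inhibition is measured against vehicle-treated cultures.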

[17] = at 5.0 µM (retest, dose inferred, filed as 0.5)
[18] = at 50.0 µM (retest, dose inferred, filed as 5.0)

Measured: growth inhibition

CC(C)C(c1ccccc1)c1ccccc1
active: [1]; at 100.0 µM 77% | [3]; at 100.0 µM 93% | [4]; [18] 70% | [4]; at 100.0 µM 93% | [5]; at 100.0 µM 99% | [6]; at 100.0 µM 70% | [12]; at 100.0 µM 99%
inactive: [1]; at 1.2 µM 4% | [1]; at 3.7 µM 9% | [1]; at 11.0 µM 9% | [1]; at 33.0 µM 8% | [2]; at 1.2 µM -1% | [2]; at 3.7 µM -1% | [2]; at 11.0 µM 0% | [2]; at 33.0 µM -2% | [2]; at 100.0 µM 49% | [3]; at 1.2 µM 3% | [3]; at 3.7 µM 6% | [3]; at 11.0 µM 14% | [3]; at 33.0 µM 43% | [4]; at 1.2 µM 1% | [4]; at 3.7 µM 18% | [4]; [17] -144% | [4]; at 11.0 µM 9% | [4]; at 33.0 µM 10% | [4]; at 50.0 µM 10% | [5]; at 1.2 µM 2% | [5]; at 3.7 µM 3% | [5]; [17] -50% | [5]; at 11.0 µM -10% | [5]; at 33.0 µM 1% | [5]; [18] -32% | [5]; at 50.0 µM 49.4% | [6]; at 1.2 µM -1% | [6]; at 3.7 µM -5% | [6]; at 11.0 µM 2% | [6]; at 33.0 µM 7% | [7]; [17] -54% | [7]; [18] -37% | [7]; at 50.0 µM 52.2% | [8]; at 1.2 µM -5% | [8]; at 3.7 µM -1% | [8]; at 11.0 µM 2% | [8]; at 33.0 µM 1% | [8]; at 100.0 µM 69% | [9]; [17] -52% | [9]; [18] -33% | [9]; at 50.0 µM 16% | [10]; at 1.2 µM -6% | [10]; at 3.7 µM 1% | [10]; [17] -67% | [10]; at 11.0 µM -4% | [10]; at 33.0 µM -4% | [10]; [18] 44% | [10]; at 50.0 µM -0.75% | [10]; at 100.0 µM 66% | [11]; at 1.2 µM 3% | [11]; at 3.7 µM 0% | [11]; at 11.0 µM 0% | [11]; at 33.0 µM 2% | [11]; at 100.0 µM 60% | [12]; at 1.2 µM -1% | [12]; at 3.7 µM -3% | [12]; at 11.0 µM -3% | [12]; at 33.0 µM -3% | [13]; [17] -113% | [13]; [18] -101% | [13]; at 50.0 µM 29.2% | [14]; at 1.2 µM 3% | [14]; at 3.7 µM -1% | [14]; at 11.0 µM 3% | [14]; at 33.0 µM 3% | [14]; at 100.0 µM 59%

O=C1C(/C=C/c2ccc(Cl)cc2)=NNC2N1N=C1NC(=O)C3(NN12)c1ccccc1-c1ccccc13 (stereo not drawn)
active: [4]; at 50.0 µM 83.3% | [7]; at 50.0 µM 73.5% | [10]; at 50.0 µM 87.2% | [13]; at 50.0 µM 87.7%
inactive: [1]; at 1.2 µM -2% | [1]; at 3.7 µM -2% | [1]; at 11.0 µM -1% | [1]; at 33.0 µM -3% | [1]; at 100.0 µM 10% | [2]; at 1.2 µM 1% | [2]; at 3.7 µM 2% | [2]; at 11.0 µM 1% | [2]; at 33.0 µM 2% | [2]; at 100.0 µM 6% | [3]; at 1.2 µM -1% | [3]; at 3.7 µM -3% | [3]; at 11.0 µM 1% | [3]; at 33.0 µM 0% | [3]; at 100.0 µM 10% | [15]; at 1.2 µM -2% | [15]; at 3.7 µM -2% | [15]; at 11.0 µM -2% | [15]; at 33.0 µM -13% | [15]; at 100.0 µM 4% | [4]; at 1.2 µM -7% | [4]; at 3.7 µM -15% | [4]; [17] -10% | [4]; at 11.0 µM -21% | [4]; at 33.0 µM -1% | [4]; [18] 22% | [4]; at 100.0 µM 12% | [6]; at 1.2 µM -1% | [6]; at 3.7 µM -2% | [6]; at 11.0 µM -1% | [6]; at 33.0 µM 0% | [6]; at 100.0 µM 5% | [7]; [17] -4% | [7]; [18] 22% | [8]; at 1.2 µM -3% | [8]; at 3.7 µM -3% | [8]; at 11.0 µM 1% | [8]; at 33.0 µM 9% | [8]; at 100.0 µM 14% | [9]; [17] 18% | [9]; [18] 32% | [9]; at 50.0 µM 62.9% | [10]; at 1.2 µM -2% | [10]; at 3.7 µM 1% | [10]; [17] -19% | [10]; at 11.0 µM 0% | [10]; at 33.0 µM -2% | [10]; [18] -12% | [10]; at 100.0 µM 1% | [16]; at 1.2 µM -2% | [16]; at 3.7 µM -2% | [16]; at 11.0 µM -2% | [16]; at 33.0 µM 1% | [16]; at 100.0 µM 4% | [11]; at 1.2 µM 0% | [11]; at 3.7 µM 0% | [11]; at 11.0 µM 1% | [11]; at 33.0 µM 2% | [11]; at 100.0 µM 4% | [12]; at 1.2 µM -1% | [12]; at 3.7 µM 0% | [12]; at 11.0 µM -1% | [12]; at 33.0 µM 1% | [12]; at 100.0 µM 3% | [13]; [17] -34% | [13]; [18] 62% | [14]; at 1.2 µM -3% | [14]; at 3.7 µM -1% | [14]; at 11.0 µM -1% | [14]; at 33.0 µM 0% | [14]; at 100.0 µM 17%
